Screens (PubChem BioAssay)
In the library only some 7% were active in any assay of this set; here they are far more common.
ADAM17 inh: inhibits human ADAM17; recombinant ADAM17, EDANS/DABCYL FRET peptide cleavage; 370,000 compounds, 0.83% hits; inhibition, % at 6.95 µM; P78536;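 active means inhibition above the mean of compounds lying between control limits plus 3 SD, set per campaign, cut at about 8.5% in these data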
ADAM10 inh: inhibits human ADAM10. recombinant ADAM10, EDANS/DABCYL FRET peptide cleavage, 3 h. inhibition, % at 7 µM. 370,000 compounds, 0.62% hits. AID 720582;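 active means inhibition above a per-campaign cutoff equal to the mean of compounds falling between control-based bounds plus 3 SD, cut at about 20% in these data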
rCAG binder: r(CAG) repeat RNA binding; TO-PRO-1 dye displacement fluorescence; inhibition, % at 3 µM; 370,000 compounds, 1.3% hits; AID 651821;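 active means inhibition above the plate cutoff, the mean of all test compounds on that plate plus 3 SD, cut at about 35% in these data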;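 further: higher means more dye released from RNA so lower well fluorescence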
AHR act: human AHR activation | AHR-responsive luciferase reporter cells, luminescence | activation, % at 5 µM | 320,000 compounds, 2.5% hits | AID 2796; in the data active means activation above about 47%
Target sequence (P35869 whole entry, looked up): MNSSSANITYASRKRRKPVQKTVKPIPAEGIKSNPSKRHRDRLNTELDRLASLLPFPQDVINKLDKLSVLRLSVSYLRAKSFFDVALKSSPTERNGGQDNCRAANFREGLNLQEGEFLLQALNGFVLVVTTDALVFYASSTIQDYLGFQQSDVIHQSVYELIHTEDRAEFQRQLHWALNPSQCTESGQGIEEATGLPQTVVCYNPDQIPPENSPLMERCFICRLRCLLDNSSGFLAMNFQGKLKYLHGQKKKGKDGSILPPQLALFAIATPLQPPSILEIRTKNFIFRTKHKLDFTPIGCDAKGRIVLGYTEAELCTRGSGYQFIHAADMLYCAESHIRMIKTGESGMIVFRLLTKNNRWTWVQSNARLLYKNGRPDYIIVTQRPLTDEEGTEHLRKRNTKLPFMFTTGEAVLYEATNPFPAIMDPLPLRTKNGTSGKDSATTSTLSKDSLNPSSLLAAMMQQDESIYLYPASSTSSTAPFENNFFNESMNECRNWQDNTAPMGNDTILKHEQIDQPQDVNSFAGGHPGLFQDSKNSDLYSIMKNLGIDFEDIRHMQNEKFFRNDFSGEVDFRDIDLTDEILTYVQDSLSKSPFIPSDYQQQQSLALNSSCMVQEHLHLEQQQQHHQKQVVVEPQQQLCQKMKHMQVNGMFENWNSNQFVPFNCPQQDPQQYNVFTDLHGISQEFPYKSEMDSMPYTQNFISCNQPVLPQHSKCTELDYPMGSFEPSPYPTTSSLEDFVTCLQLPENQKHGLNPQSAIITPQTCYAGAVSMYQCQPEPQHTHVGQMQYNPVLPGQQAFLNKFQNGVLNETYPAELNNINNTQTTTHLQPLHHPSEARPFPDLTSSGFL
NR3A LBD binder: modulators (binders) of human NR3A ligand-binding domain; 340,000 compounds, 2.5% hits; Tm shift relative to glycine control, % at 25 µM; AID 1259313; NR3A LBD differential scanning fluorimetry, Tm shift; 0% = protein alone, 100% = glycine-bound protein;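 active means melting temperature shift of at least 10% of the positive control shift, at one fixed dose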
proKLK7 act: activates the human kallikrein-7 zymogen; activation, % at 7 µM; P49862; purified proKLK7, EDANS-DABCYL substrate fluorescence; 100% is mature enzyme control, 0% vehicle; AID 652039; 370,000 compounds, 0.9% hits;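 active means activation above the mean of all tested compounds plus 3 SD, computed per campaign excluding outliers beyond control limits, cut at about 13% in these data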
rCAG binder conf: r(CAG) RNA repeat binding, confirmation | shares compounds with rCAG binder | TO-PRO-1 dye displacement fluorescence | inhibition, % at 3 µM | 4,300 compounds, 70% hits | AID 652065;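 active means inhibition above a per-plate cutoff, the mean inhibition of sample wells plus 3 SD, cut at about 35% in these data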;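 further: loss of TO-PRO-1 fluorescence as compound displaces dye from 1x1 AA loop RNA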
dCAG dye counter: disrupts DNA CAG TO-PRO-1 complex, flagging rCAG hits; AID 652068; shares compounds with rCAG binder; d(CAG) DNA oligo TO-PRO-1 dye displacement, fluorescence; 4,300 compounds, 94% hits; inhibition, % at 3 µM;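 active means inhibition above its plate's cutoff, the mean test-well inhibition plus 3 SD, cut at about 4.8% in these data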;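 further: hits displace the dye from DNA and so lower well fluorescence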
Hits are given with their value.

What do the screens show for `O=S(=O)(Nc1nc(CN2CCOCC2)nc2sc3c(c12)CCCC3)c1cc(F)ccc1F`?
ADAM17 inh: inactive; ADAM10 inh: inactive; rCAG binder: 50; AHR act: inactive; NR3A LBD binder: inactive; proKLK7 act: inactive; rCAG binder conf: 38; dCAG dye counter: 9.6

What do the screens show for `c1ccc2c(NCCc3c[nH]c4ccccc34)c3ccccc3nc2c1`?
ADAM17 inh: inactive; ADAM10 inh: inactive; rCAG binder: inactive; AHR act: inactive; NR3A LBD binder: inactive; proKLK7 act: inactive

Results for NS(=O)(=O)c1cccc(NC(=O)CSc2nc3nc(-c4cccs4)cc(C(F)(F)F)c3c(=O)[nH]2)c1 ?
ADAM17 inh: inactive; ADAM10 inh: inactive; rCAG binder: 50; AHR act: inactive; NR3A LBD binder: inactive; proKLK7 act: inactive; rCAG binder conf: 77; dCAG dye counter: 45

How did COc1ccccc1NC(=O)COc1ccc(/C=N/NC(=O)c2cccnc2)cc1 do in these assays?
ADAM17 inh: inactive; ADAM10 inh: inactive; rCAG binder: inactive; AHR act: inactive; NR3A LBD binder: inactive; proKLK7 act: inactive

How did O=C(Nc1ccc(-c2csc(Nc3ccc(Cl)cc3)n2)cc1)c1cccc(C(F)(F)F)c1 do in these assays?
ADAM17 inh: inactive; ADAM10 inh: inactive; rCAG binder: 44.1; AHR act: inactive; NR3A LBD binder: 34.1; proKLK7 act: inactive; rCAG binder conf: inactive; dCAG dye counter: 11.1

How did COc1cc(NC(=O)c2cc(OC)c(OC)c(OC)c2)cc(-n2cnnn2)c1 do in these assays?
ADAM17 inh: inactive; ADAM10 inh: inactive; rCAG binder: inactive; AHR act: inactive; NR3A LBD binder: inactive; proKLK7 act: inactive

How did CC1=Nc2ccccc2/C1=C/c1nc(-c2ccc(C)s2)oc1O do in these assays?
ADAM17 inh: inactive; ADAM10 inh: inactive; rCAG binder: 46.2; AHR act: inactive; NR3A LBD binder: 20.1; proKLK7 act: inactive; rCAG binder conf: 41.9; dCAG dye counter: 21.5

Results for CC(=O)Oc1ccc(-c2csc(Nc3cccc(C)n3)n2)cc1 ?
ADAM17 inh: inactive; ADAM10 inh: inactive; rCAG binder: inactive; AHR act: inactive; NR3A LBD binder: inactive; proKLK7 act: inactive

How did C#CCNC(=O)C[C@@H]1C[C@@](CCC(=O)OCC)(C(=O)OCC)C2=CCCCN2C1=O do in these assays?
ADAM17 inh: inactive; ADAM10 inh: inactive; rCAG binder: inactive; proKLK7 act: inactive

What do the screens show for `O=C(COC(=O)/C=C/c1ccccc1)NCc1ccc(Cl)cc1`?
ADAM17 inh: inactive; ADAM10 inh: inactive; rCAG binder: inactive; AHR act: inactive; NR3A LBD binder: inactive; proKLK7 act: inactive

Results for COc1cc(-c2nnc(-c3ccccc3)o2)cc(OC)c1OC ?
ADAM17 inh: inactive; ADAM10 inh: inactive; rCAG binder: inactive; AHR act: inactive; NR3A LBD binder: inactive; proKLK7 act: inactive

How did CO[C@@H]1CN(C)C(=O)c2ccc(NC(=O)c3ccccc3F)cc2OC[C@@H](C)N(CC2CCOCC2)C[C@@H]1C do in these assays?
ADAM17 inh: inactive; ADAM10 inh: inactive; rCAG binder: inactive; proKLK7 act: inactive

How did O=C1c2ccccc2C(O)(c2ccccc2)N1c1ccc([N+](=O)[O-])cc1Cl (stereo not given) do in these assays?
ADAM17 inh: inactive; ADAM10 inh: inactive; rCAG binder: 40.4; NR3A LBD binder: inactive; proKLK7 act: inactive; rCAG binder conf: 40.5; dCAG dye counter: 10.2

How did CC(C)=CCC[C@H](C)CC1Cc2[nH]c(=S)[nH]c(=O)c2C(c2ccc(Cl)cc2)O1 (stereo not given in full) do in these assays?
ADAM17 inh: inactive; ADAM10 inh: inactive; rCAG binder: 35.3; proKLK7 act: inactive; rCAG binder conf: 42.3; dCAG dye counter: 15.8

Results for O=C(O)c1cccc(N2C(=O)C3C4C=CC(C4=C(c4ccccc4)c4ccccc4)C3C2=O)c1 (stereo not given) ?
ADAM17 inh: inactive; ADAM10 inh: inactive; rCAG binder: 34.7; AHR act: inactive; NR3A LBD binder: inactive; proKLK7 act: inactive; rCAG binder conf: 46.8; dCAG dye counter: 11.5
